The entries come from a sample that favours hits as a whole.
Dicer inh = blocks human Dicer maturation of pre-miR-21; AID 1347074; z-score at 25 µM; 6% of 47,000 active; cat-ELCCA pre-miR-21 Dicer processing, chemiluminescence; active compounds read high; in the data active = z-score above about 3, passing the limit was not always enough;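 note: higher signal means more uncleaved substrate so more Dicer inhibition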
Target sequence (Q9UPY3 whole entry, looked up): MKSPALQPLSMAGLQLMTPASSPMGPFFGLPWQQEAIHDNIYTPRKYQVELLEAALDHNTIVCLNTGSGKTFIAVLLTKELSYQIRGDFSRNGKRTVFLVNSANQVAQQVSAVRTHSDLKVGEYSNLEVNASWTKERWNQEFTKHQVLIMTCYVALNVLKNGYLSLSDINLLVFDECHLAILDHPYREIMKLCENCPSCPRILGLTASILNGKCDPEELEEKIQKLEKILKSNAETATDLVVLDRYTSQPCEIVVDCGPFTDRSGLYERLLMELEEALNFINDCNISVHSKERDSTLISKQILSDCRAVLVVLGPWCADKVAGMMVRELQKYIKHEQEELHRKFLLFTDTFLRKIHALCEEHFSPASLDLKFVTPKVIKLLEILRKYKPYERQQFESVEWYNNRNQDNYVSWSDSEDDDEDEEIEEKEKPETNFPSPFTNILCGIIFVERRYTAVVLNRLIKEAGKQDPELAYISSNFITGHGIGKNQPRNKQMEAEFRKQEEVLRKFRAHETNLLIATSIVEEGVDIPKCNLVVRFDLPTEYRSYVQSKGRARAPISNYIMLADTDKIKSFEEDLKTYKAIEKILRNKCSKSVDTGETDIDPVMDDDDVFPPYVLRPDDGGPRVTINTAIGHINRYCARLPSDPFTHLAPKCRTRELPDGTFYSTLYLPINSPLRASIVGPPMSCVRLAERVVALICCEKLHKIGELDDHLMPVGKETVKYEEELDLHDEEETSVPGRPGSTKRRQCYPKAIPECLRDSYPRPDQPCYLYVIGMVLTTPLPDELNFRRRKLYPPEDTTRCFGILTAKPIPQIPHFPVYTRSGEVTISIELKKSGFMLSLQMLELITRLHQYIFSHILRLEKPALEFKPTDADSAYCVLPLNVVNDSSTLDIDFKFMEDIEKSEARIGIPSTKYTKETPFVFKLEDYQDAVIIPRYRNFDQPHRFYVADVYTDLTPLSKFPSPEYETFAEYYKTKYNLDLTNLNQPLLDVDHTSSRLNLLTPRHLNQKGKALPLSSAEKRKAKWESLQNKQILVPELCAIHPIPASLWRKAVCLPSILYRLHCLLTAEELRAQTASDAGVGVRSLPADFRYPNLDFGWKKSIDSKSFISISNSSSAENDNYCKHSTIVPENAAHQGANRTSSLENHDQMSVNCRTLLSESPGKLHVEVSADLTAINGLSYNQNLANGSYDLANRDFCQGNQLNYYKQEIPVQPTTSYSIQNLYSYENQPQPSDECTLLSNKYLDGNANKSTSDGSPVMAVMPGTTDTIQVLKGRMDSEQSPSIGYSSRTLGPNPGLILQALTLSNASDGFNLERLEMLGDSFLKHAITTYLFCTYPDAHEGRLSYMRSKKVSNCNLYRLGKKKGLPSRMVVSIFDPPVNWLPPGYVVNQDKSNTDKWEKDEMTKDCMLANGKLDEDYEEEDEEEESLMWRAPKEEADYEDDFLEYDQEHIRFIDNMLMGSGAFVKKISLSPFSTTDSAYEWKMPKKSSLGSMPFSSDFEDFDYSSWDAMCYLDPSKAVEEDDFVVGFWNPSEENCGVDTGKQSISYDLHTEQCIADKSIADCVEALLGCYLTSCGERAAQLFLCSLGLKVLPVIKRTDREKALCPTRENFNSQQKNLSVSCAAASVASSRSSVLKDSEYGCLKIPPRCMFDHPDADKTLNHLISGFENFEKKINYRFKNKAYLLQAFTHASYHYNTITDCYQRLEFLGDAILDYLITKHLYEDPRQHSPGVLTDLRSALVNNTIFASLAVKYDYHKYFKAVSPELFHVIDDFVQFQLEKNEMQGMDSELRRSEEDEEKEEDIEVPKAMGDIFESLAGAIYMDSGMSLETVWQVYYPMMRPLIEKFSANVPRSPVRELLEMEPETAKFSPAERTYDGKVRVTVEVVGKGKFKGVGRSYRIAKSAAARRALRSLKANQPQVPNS
Numbers stand for hits; – = inactive.

SMILES | Dicer inh
O=C1c2cccc3c(N4CCOCC4)ccc(c23)C(=O)N1c1ccccc1 | –
Cc1ccc2oc(-c3ccccc3)c(O)c(=O)c2c1 | –
CN1C(=O)c2cccc3c(S(=O)(=O)NCC(=O)O)ccc1c23 | 3.1
O=C1c2oc3ccccc3c(=O)c2C(c2cccc(Br)c2)N1c1ccccn1 (stereo not given) | –
Cc1[nH]nc(-c2ccc(O)c(C)c2O)c1Oc1ccccc1 | 3.1
COCCn1c2c(c(=O)[nH]c1=O)C(c1cccc3ccccc13)C1=C(N2)c2ccccc2C1=O (stereo not given) | –
Nc1nc(SCC(=O)c2ccc(Cl)cc2)n[nH]1 | –
COC(=O)c1cnn2c(C(F)F)cc(-c3ccc(C)cc3)nc12 | –
COC(=O)c1ccsc1NC(=O)CN1CCN(S(=O)(=O)c2ccc(Cl)cc2)CC1 | 3.05
CCCCN1C(=O)C(NC(C)=O)c2cc(Cl)ccc21 (stereo not given) | –
Cc1c(CC(=S)N2CCOCC2)sc2ccccc12 | –
Cc1cccc(C)c1OCCn1cncn1 | 3.3
CC(=O)NC(=N/N=C(\C)c1ccc(Br)cc1)NC(C)=O | –
Cc1cc(C)n(CC(=O)Nc2ccccc2)c(=O)c1C#N | –
CCCCOc1ccc(C2c3c(oc4ccccc4c3=O)C(=O)N2c2nncs2)cc1OCC (stereo not given) | –
Cc1nc([N+](=O)[O-])cn1CCc1noc(-c2ccc(OC(F)(F)F)cc2)n1 | –
CC(=O)Oc1ccc2c(c1)C(=O)c1cc(OC(C)=O)ccc1-2 | 6.2
CC(=Nc1ccc(Cl)cc1)c1ccsc1 | –
CC1CN(c2ccc(Cl)cc2)c2nc3c(c(=O)n(CC(=O)O)c(=O)n3C)n2C1 (stereo not given) | –
CCCCNC(=O)NS(=O)(=O)c1ccccc1Cl | –
CCCOC(=O)COc1ccc2c(=O)c(Oc3cc(C)c(Cl)c(C)c3)coc2c1 | –
CCc1ccc2c(c1)sc1ncc(-c3ccccc3)c(=O)n12 | –
Cc1nc2nc(C)c(Cc3ccccc3C)c(=O)n2[nH]1 | –
CC1c2ccsc2CCN1S(C)(=O)=O (stereo not given) | –
CC(=O)N1N=C(c2c(-c3c(Cl)cccc3Cl)noc2C)OC1c1ccc([N+](=O)[O-])s1 (stereo not given) | –
SMILES | Dicer inh
COc1ccc(C(=O)Cn2c3ccccc3n3nc(-c4ccco4)nc23)cc1 | –
CCC(=O)c1ccc(-c2ccccc2F)cc1 | –
N#C/C(=C\c1ccc(C#Cc2ccccc2)s1)C(=O)c1cccs1 | –
COc1cc(CNCc2cc(Br)ccc2OC)cc(OC)c1 | –
O=C(Nc1nnc(-c2ccc(F)cc2)s1)c1ccc(F)cc1 | –
O=C(NCc1csc(-c2cccs2)n1)Nc1cc(F)cc2c1OCOC2 | –
CC(C)(C)C(=O)OCC(=O)c1ccc(C(F)(F)F)cc1 | –
CCOC(=O)Nc1sc(C)c(CC)c1C(N)=O | –
CC(C)NC(=O)N(Cc1ccccc1)Cc1cccnc1 | –
O=C1c2ccc([N+](=O)[O-])cc2C(=O)N1CNc1ccc(Cl)cc1 | –
COc1ccc(N2C(=O)C3C(c4ccccc4Cl)OC4(C(=O)c5ccccc5C4=O)C3C2=O)cc1 (stereo not given) | –
COC(=O)C1=C(C)NC2=C(C(=O)CCC2)C1c1ccccn1 (stereo not given) | 3.3
COc1ccc(N2C(=O)CC(N3CCN(c4ccc(F)cc4)CC3)C2=O)cc1 (stereo not given) | –
CCOC(=O)c1c(C)sc2c1Nc1cc(Cl)ccc1S2 | –
Cc1cc2n(n1)C(c1ccc3c(c1)OCO3)Nc1c(C)cccc1-2 (stereo not given) | 3.12
CCCCC(=O)N(c1ccc2oc(=O)sc2c1)S(=O)(=O)c1ccc(OCC)cc1 | –
COc1ccc(S(=O)(=O)N2CCSC2c2cc(OC)ccc2OC)cc1 (stereo not given) | 3.71
CCOC(=O)C(Sc1ncnc2sc3c(c12)CCCC3)C(C)=O (stereo not given) | –
Cn1cncc1CC1COC(=O)C1C(O)c1ccccc1 (stereo not given) | –
CC(C)N1C(=O)C(O)(CC(=O)c2ccc(-n3cccc3)cc2)c2ccccc21 (stereo not given) | –
O=c1[nH]nc(SCCS(=O)(=O)c2ccc(F)cc2)n1C1CC1 | –
Nc1nc(-c2ccc3c(c2)CCCC3)cc(C(F)(F)F)n1 | –
COc1ccc(NC(=O)N=S2CCN(S(=O)(=O)c3ccc(Cl)cc3)CC2)cc1 | –
COc1ccc(-c2nnc3n2-c2ccccc2OC3)cc1 | –
O=C1CC(c2ccc(Cl)cc2)CC2=C1C(c1cccs1)n1c(nc3ccccc31)N2 (stereo not given) | –
SMILES | Dicer inh
CCOC(=O)CSC(=S)NCc1ccccc1 | –
CSc1nc2c(Cl)cccc2c2c1c(=O)[nH]n2C | 3.6
COc1ccc(O)c(C2=NN3C(C2)c2cccc(OC)c2OC3c2cc(OC)ccc2OC)c1 (stereo not given) | –
COc1ccccc1C1CCN(c2ccc([N+](=O)[O-])c(OC)c2)CC1 | 3.4
COc1ccccc1/C=C/c1nc2ccccc2n1C | –
Cn1c(=O)oc2cc(S(=O)(=O)Nc3ccc(C(=O)O)cc3)ccc21 | –
COc1ccc(-c2nc3n(n2)C(=O)CC(c2ccc(Cl)cc2)S3)cc1 (stereo not given) | 4.47
Cc1cc2n(n1)C(c1ccsc1)Nc1c(C)cccc1-2 (stereo not given) | –
Cc1cccc(C)c1NC(=S)N1CCCc2ccccc21 | –
COc1cccc(C2Oc3ccccc3C3CC(c4cccs4)=NN32)c1OC (stereo not given) | 19.9
NC(=O)CN1C(=O)/C(=C\c2ccc(F)cc2)N=C1c1ccccc1 | –
CCCC(=O)N(c1ccc2oc(=O)sc2c1)S(=O)(=O)c1cccs1 | –
COC(=O)c1sccc1NC(=O)CC1C(=O)NCCN1S(=O)(=O)c1ccccc1C#N (stereo not given) | –
Cc1ccc2nc(NC3=NCN(Cc4ccccc4Cl)CN3)nc(C)c2c1 | –
CCOC(=O)c1c(NC(C)=O)sc2c(OC(C)=O)c(Br)ccc12 | –
O=C(CSc1nc2ccccc2nc1N1CCCC1)N1CCN(C2CCCCC2)CC1 | 3.01
O=C(O)c1ccc2nc(CCc3ccccc3)[nH]c2c1 | –
Cc1cc(C)c(S(=O)(=O)Nc2nc3ccccc3s2)c(C)c1 | –
Cc1c2occ(-c3ccc(F)cc3)c2cc2c1oc(=O)c1ccccc12 | 4.2
C#CCN1C(=O)C(O)(CC(=O)c2cc(C)ccc2C)c2ccccc21 (stereo not given) | –
CSc1nc2cc(C)nn2c(-c2ccccc2Cl)c1C#N | 5.2
Cc1cc(=O)c2c(Cl)ccc(C)c2[nH]1 | –
CC(C)(C)NC(=O)N/N=C(\N)c1ccc(C(F)(F)F)cn1 | –
Cc1ccc2nc(Nc3nc(O)cc(=O)[nH]3)nc(C)c2c1 | –
CCCOc1cc(C)c(S(=O)(=O)n2cnc3ccccc32)cc1C | –
Cc1ccc(S(=O)(=O)Oc2c(-c3ccccc3)c(=O)n(C)c3ccccc23)cc1 | –

Screens deposited in PubChem by Center for Chemical Genomics, University of Michigan.
